# Results published in PubChem BioAssay (NCATS).
# Values without a mark were called inactive. Records with an inconclusive call do not appear. The source made the active and inactive calls. Unless noted, calls come from the whole dose curve; as a rule, active = well fitted curve in either direction with a large enough effect (not every such curve was filed as active); inconclusive = small, poorly fitted or top-dose-only effect, or another doubt; inactive = flat fitted curve, though single readings scatter.
# Tests used:
# [1] = molecular target: Lysosomal acid glucosylceramidase (Homo sapiens) (UniProt P04062); assay: Glucocerebrosidase-p2 (AID 348; in the data active = potency below about 10 µM; note: potency is the fitted concentration of half-maximal effect); conditions: purified GBA, blue fluorogenic substrate, 40 min
# Outline: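 Normal human glucocerebrosidase (0.2 nM) with blue fluorogenic substrate (80 uM final) in citrate/phosphate pH 5.9 with 10mM sodium taurocholate, 0.01% tween-20; 40 min RT, NaOH/glycine stop; fluorescence Ex 365/Em 440; AC50 from a titration from 0.6 nM upwards.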
# [2] = AP1 Signaling Pathway (AID 357); conditions: ME-180 AP-1-bla reporter, EGF-induced, beta-lactamase ratio, 5 h; at 7.69 µM (top of the series) unless noted;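 note: ME-180 reporter cells stimulated with EGF at its EC50 level; % is set by controls: 0 for no effect and ±100 for the full control effect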
# Outline: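 In this screen, ME-180 cells in Opti-MEM with 0.5% dialyzed FBS received EC50 EGF and compound titrations for 5 h. AP-1 reporter beta-lactamase was detected via CCF4 ratio, giving AC50 for positive and negative modulators.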
# [3] = molecular target: Cytochrome P450 1A2 (Homo sapiens) (UniProt P05177); assay: p450-cyp1a2 (AID 410; calls by dose curve; note: potency is the fitted concentration of half-maximal effect;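 for activity change, negative = inhibition: -100% = full effect of reference inhibitor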); conditions: recombinant CYP1A2, luciferin-ME demethylation, luminescence; series mostly up to 11.4 µM
# Outline: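 Read-out is luminescence from luciferin produced by CYP1A2 demethylation of Luciferin-ME (100uM, at Km). Detection reagent stopped the 60 min NADPH-dependent reaction; signals were normalized to 57 uM furafylline.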
# [4] = NFAT Signaling Pathway (AID 444); conditions: Jurkat NFAT-bla M1, carbachol, beta-lactamase ratio, 5 h; at 7.69 µM (top of the series) unless noted;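 note: carbachol stimulus at about its EC50 of 1 µM final; % is set by controls: 0 for no effect and ±100 for the full control effect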
# Outline: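 Jurkat cells carrying an NFAT-driven β-lactamase reporter and co-transfected muscarinic M1 receptor were treated with compound plus carbachol (1 uM final, an EC50 level) for 5 h at 37 °C. CCF4 loading followed for 1 h at RT; 460/530 nm ratio gave %activity.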
# [5] = Stat Signaling Pathway (AID 446); conditions: ME-180 (cervical carcinoma) SIE beta-lactamase reporter, IL-6 stimulated, 5 h; at 7.69 µM (top of the series) unless noted;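 note: ME-180 cervical cancer cells given 40 pM IL-6 alongside compound; SIE-controlled beta-lactamase reporter measured as 460/530 nm FRET emission ratio; % is set by controls: 0 for no effect and ±100 for the full control effect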
# Outline: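 Normalization used AC90 stimulation (300 pM IL-6) and AC90 inhibition (125 nM pan-JAK inhibitor at 40 pM IL-6). The underlying signal is SIE-driven beta-lactamase in ME-180 cells after 5 h IL-6 exposure with compound.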
# [6] = molecular target: Glucocorticoid receptor (Homo sapiens) (UniProt P04150); assay: GR-GFP Redistribution (AID 450;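 active = compounds whose dose series gives a full or clear partial fitted curve of increased nuclear translocation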; note: potency is the fitted concentration of half-maximal effect); conditions: U2OS GR-GFP nuclear translocation, laser cytometry, 2 h
# [7] = molecular target: Glucocorticoid receptor (Homo sapiens) (UniProt P04150); assay: GR-EFC Redistribution (AID 451; calls by dose curve; note: potency is the fitted concentration of half-maximal effect); conditions: CHO-K1 GR-EFC translocation, beta-gal luminescence, 2 h
# Outline: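 CHO-K1 cells stably expressing nuclear-localized β-gal enzyme acceptor and GR fused C-terminally to the enzyme donor fragment; ligand-driven nuclear translocation restores β-gal by complementation. Compounds titrated up to 46 uM final, 2 h at 37 °C; luminescence read.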
# [8] = molecular target: Mitogen-activated protein kinase 10 (Mus musculus) (UniProt Q61831); assay: JNK3 AlphaScreen Assay (AID 530); conditions: JNK3 lysate, c-Jun phosphorylation; series mostly up to 11.4 µM;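 note: kinase came from lysate of stimulated human HepG2 cells; signal reports phosphorylation of biotinylated GST-cJun 1-79 at Ser73 with 10 µM ATP; % is set by controls: 0 for no effect and ±100 for the full control effect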
# Outline: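 Biotinylated GST-cJun(1-79) served as substrate for JNK3 in HepG2 lysates stimulated with IL-1beta and TNF-alpha. ATP was 10 uM final, pH 7.6. Ser73 phosphorylation was quantified by AlphaScreen (680 nm excitation).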
# [9] = molecular target: 3',5'-cyclic-AMP phosphodiesterase 4B (Homo sapiens) (UniProt Q07343); assay: qHTS Assay for Inhibitors of PDE-IV (AID 607; active = well fitted activation curve with a large enough effect in the main read-out, with a control signal flat, not every such curve was filed as active; note: % of control where 0% means no effect); conditions: HEK293 ACTOne CNG channel cells, membrane potential fluorescence; series mostly up to 22.9 µM
# Outline: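 HEK293 ACTOne cells with CNG channel (1000/well), endogenous PDE4; membrane potential dye, compounds up to 22.9 uM final. Fluorescence Ex 535/Em 590; RO 20-1724 (100 uM final) as reference.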
# [10] = molecular target: Cytochrome P450 2C9 (Homo sapiens) (UniProt P11712); assay: qHTS Assay for Inhibitors and Substrates of Cytochrome P450 2C9 (AID 883; active = well fitted inhibition curve with a large enough effect; note: % is set by controls: 0 for no effect and ±100 for the full control effect; nearly all actives have a fitted effect of over 60% in size); conditions: recombinant CYP2C9, luciferin-H luminescence, 60 min; series mostly up to 11.4 µM
# Outline: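 CYP2C9 deoxyluciferin hydroxylation, 37C, 60 min with NADPH regeneration; 10nM enzyme, 100uM Luciferin-H (KM). Glo detection reagent stopped reaction; luminescence normalized to sulphaphenazole (57uM) full inhibition.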
# Sequence of Glucocorticoid receptor (Homo sapiens) (P04150 whole entry, looked up, the tested form may be a part): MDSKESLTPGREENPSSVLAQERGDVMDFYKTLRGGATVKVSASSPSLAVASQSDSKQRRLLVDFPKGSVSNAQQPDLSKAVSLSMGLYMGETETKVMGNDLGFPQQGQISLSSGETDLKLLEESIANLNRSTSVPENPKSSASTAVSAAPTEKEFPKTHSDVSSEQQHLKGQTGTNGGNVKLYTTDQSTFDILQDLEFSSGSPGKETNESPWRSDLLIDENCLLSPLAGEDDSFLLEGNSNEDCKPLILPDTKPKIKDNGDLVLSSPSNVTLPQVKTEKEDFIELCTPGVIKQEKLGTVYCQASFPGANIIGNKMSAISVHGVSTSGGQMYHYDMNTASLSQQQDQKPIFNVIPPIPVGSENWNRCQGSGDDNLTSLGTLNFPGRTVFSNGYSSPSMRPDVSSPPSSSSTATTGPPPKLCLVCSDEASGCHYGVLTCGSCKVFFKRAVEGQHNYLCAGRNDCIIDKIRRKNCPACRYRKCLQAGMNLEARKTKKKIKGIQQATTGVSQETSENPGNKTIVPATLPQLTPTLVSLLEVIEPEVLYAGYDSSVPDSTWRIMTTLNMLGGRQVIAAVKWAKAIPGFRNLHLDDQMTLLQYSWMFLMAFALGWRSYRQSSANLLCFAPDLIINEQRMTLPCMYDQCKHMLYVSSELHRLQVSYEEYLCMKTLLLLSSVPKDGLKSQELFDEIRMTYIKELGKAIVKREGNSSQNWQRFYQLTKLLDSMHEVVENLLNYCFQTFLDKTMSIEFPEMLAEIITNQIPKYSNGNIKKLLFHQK
# Sequence of 3',5'-cyclic-AMP phosphodiesterase 4B (Homo sapiens) (Q07343 whole entry, looked up): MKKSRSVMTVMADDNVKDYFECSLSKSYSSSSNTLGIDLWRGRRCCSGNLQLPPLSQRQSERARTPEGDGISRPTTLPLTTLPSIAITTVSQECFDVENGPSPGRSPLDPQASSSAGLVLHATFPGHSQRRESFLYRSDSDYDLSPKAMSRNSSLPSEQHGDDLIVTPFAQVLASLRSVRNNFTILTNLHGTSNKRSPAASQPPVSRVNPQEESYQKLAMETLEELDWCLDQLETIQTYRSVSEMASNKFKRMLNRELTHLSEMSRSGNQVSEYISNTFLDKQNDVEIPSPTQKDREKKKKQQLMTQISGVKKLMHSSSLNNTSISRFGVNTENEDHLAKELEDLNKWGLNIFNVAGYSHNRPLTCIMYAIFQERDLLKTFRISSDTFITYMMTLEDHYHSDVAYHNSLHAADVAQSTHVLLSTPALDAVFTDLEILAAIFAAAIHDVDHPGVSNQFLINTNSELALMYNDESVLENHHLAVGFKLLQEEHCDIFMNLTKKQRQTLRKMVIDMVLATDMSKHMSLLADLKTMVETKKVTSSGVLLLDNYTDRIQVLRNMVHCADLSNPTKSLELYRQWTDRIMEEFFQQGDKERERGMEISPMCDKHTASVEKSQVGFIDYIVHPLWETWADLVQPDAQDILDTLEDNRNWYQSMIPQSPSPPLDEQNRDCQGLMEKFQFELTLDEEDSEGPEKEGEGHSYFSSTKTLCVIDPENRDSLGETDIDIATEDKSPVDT
# Sequence of Cytochrome P450 1A2 (Homo sapiens) (P05177 whole entry, looked up): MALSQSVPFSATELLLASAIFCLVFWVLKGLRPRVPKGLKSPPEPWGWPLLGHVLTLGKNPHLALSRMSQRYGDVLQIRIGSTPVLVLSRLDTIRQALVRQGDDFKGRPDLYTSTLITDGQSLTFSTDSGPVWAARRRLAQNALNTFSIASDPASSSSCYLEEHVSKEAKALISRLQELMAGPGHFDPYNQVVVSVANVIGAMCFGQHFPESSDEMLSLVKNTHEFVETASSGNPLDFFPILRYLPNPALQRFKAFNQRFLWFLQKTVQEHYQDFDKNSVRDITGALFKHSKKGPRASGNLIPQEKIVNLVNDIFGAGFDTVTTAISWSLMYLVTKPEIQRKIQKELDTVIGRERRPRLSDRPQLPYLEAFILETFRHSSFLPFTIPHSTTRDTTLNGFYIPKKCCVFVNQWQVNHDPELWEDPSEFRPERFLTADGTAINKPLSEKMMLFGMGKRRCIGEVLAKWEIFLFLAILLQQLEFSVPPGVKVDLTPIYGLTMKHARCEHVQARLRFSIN
# Sequence of Cytochrome P450 2C9 (Homo sapiens) (P11712 whole entry, looked up): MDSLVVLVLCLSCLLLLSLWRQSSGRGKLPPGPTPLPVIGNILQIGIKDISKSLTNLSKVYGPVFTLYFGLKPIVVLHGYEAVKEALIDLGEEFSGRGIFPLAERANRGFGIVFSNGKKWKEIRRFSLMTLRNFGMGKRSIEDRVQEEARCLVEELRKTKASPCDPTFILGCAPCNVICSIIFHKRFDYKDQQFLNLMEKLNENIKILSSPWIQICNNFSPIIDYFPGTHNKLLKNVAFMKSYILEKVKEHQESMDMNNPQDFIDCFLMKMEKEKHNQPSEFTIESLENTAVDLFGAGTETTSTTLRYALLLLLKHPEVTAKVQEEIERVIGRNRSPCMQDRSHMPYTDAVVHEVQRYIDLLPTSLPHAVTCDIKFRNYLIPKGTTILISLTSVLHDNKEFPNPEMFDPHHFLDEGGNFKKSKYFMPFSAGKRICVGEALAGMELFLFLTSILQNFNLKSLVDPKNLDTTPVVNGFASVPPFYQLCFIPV
# Sequence of Lysosomal acid glucosylceramidase (Homo sapiens) (P04062 whole entry, looked up): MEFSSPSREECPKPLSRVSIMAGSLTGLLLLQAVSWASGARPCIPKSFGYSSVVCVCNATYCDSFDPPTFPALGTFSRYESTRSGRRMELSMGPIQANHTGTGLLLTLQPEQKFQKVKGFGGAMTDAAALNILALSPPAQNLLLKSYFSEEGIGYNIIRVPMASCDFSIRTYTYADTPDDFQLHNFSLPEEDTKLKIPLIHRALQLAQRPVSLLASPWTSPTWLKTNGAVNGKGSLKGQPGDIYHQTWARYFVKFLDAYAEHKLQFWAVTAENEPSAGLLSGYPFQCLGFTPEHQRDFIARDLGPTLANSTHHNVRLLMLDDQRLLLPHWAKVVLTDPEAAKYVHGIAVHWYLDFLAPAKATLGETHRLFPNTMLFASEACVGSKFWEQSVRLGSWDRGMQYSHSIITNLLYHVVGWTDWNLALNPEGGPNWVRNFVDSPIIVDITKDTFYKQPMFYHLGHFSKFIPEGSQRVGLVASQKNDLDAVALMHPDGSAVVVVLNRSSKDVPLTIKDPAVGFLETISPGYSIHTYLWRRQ
Compound,Potency [1],"activity change, negative = inhibition [2]","activity change, negative = inhibition [3]","activity change, negative = inhibition [4]","activity, negative = inhibition [5]",Potency [6],Potency [7],Potency [8],Potency [9],Potency [3],Potency [10]
Nc1nc2c(c(=O)[nH]1)CN(c1ccc(S(N)(=O)=O)cc1)CN2,> 11.4 µM,-2.56%,8.8% [at 2.29 µM],12%,1.71%,> 46 µM,> 9.22 µM,inactive,inactive,–,–
O=C(O)[C@@H]1[C@@H]2C[C@@H]3[C@@H](OC(=O)[C@@H]31)[C@H]2Br,> 11.4 µM,4.57%,–,-26.7%,5.86%,> 46 µM,> 9.22 µM,inactive,inactive,inactive,–
c1ccc(CCNc2ccccn2)nc1,> 11.4 µM,-8.73%,–,2.35%,-1.9%,> 46 µM,> 9.22 µM,inactive,inactive,5.01 µM (active),–
Nc1ncnc2c1ncn2CCCCC(=O)O,> 11.4 µM,10.7%,–,13.9%,-0.241%,> 46 µM,> 9.22 µM,inactive,inactive,inactive,–
O=C(O)C(Cc1ccccc1-c1ccccc1)C(=O)O,> 11.4 µM,12.3%,–,3.57%,-0.388%,> 46 µM,> 9.22 µM,inactive,inactive,inactive,–
NC[C@H]1O[C@H](n2cnc3c(N)ncnc32)C[C@@H]1O,> 11.4 µM,-8.42%,–,7.55%,9.05%,> 46 µM,> 9.22 µM,inactive,inactive,inactive,–
NS(=O)(=O)c1ccc(N=Nc2ccc[nH]c2=O)cc1,3.95 µM (active),-1.61%,–,-25.2%,-6.14%,> 46 µM,> 9.22 µM,inactive,inactive,0.501 µM (active),–
CCN(CCO)C[C@H]1CCC[C@H]2CCCC[C@@H]21,> 11.4 µM,16.9%,–,0.328%,4.97%,> 46 µM,> 9.22 µM,inactive,inactive,5.01 µM (active),–
O=C(O)COc1c(Cl)cc(Cl)c2cccnc12,> 11.4 µM,6.1%,-1.3% [at 2.29 µM],1.63%,-0.716%,> 46 µM,> 9.22 µM,inactive,inactive,–,–
OCCn1cnc2c(SCc3ccccc3)ncnc21,> 11.4 µM,-4.68%,–,1.04%,-1.73%,> 46 µM,> 9.22 µM,inactive,inactive,3.16 µM (active),–
COc1ccc(-c2nc(N)c3ncn([C@H]4O[C@@H](CO)[C@@H](O)[C@@H]4O)c3n2)cc1,> 11.4 µM,-12.4%,-13% [at 2.29 µM],0.656%,3.98%,> 46 µM,> 9.22 µM,inactive,inactive,–,–
CC(=NCC(=O)O)c1ccccc1,> 11.4 µM,0.333%,–,13.9%,1.76%,> 46 µM,> 9.22 µM,inactive,inactive,3.98 µM (active),–
Cc1ccc(S(=O)(=O)N[C@H](CO)C(=O)O)cc1,> 11.4 µM,1.84%,–,-20.5%,0.571%,> 46 µM,> 9.22 µM,inactive,inactive,inactive,–
CC(C)(N)C(=O)N[C@@H]1C(=O)N2[C@@H]1SC(C)(C)[C@H]2C(=O)O,> 11.4 µM,-6.43%,4.4% [at 2.29 µM],-0.727%,-0.982%,> 46 µM,> 9.22 µM,inactive,inactive,–,–
Oc1c(CN2CCOCC2)ccc(CN2CCOCC2)c1O,> 11.4 µM,-1.19%,-11.9% [at 2.29 µM],13%,-3.77%,> 46 µM,> 9.22 µM,inactive,inactive,–,–
O=C(O)c1cccc(SSc2cccc(C(=O)O)c2)c1,> 11.4 µM,0.262%,–,17.5%,-14.5%,> 46 µM,> 9.22 µM,inactive,inactive,5.01 µM (active),–

Compound,Potency [1],"activity change, negative = inhibition [2]","activity change, negative = inhibition [3]","activity change, negative = inhibition [4]","activity, negative = inhibition [5]",Potency [6],Potency [7],Potency [8],Potency [9],Potency [3],Potency [10]
CC(=O)C=NCC(=O)O,> 11.4 µM,-0.671%,–,3.49%,-0.18%,> 46 µM,> 9.22 µM,inactive,inactive,inactive,–
CCN=C(N)CSS(=O)(=O)O,> 11.4 µM,9.8%,–,-7.3%,-20%,> 46 µM,> 9.22 µM,inactive,inactive,inactive,–
CN1CCN(CCCN)CC1,> 11.4 µM,0.666%,–,18.2%,6.19%,> 46 µM,> 9.22 µM,inactive,inactive,inactive,–
Nc1nc2c(c(=O)[nH]1)N[C@H](CCNc1ccc(C(=O)O)cc1)CN2,> 11.4 µM,-0.0764%,–,14.5%,-3.77%,> 46 µM,> 9.22 µM,inactive,inactive,inactive,–
COc1c(NC(C)=O)c2ccccc2c2ccccc12,> 11.4 µM,-1.26%,–,-6.36%,1.8%,> 46 µM,> 9.22 µM,inactive,inactive,0.398 µM (active),inactive
C[C@]12CCC3c4ccc(OCC(=O)O)cc4CCC3C1CCC2=O (some centres undefined),> 11.4 µM,6.42%,0.7% [at 2.29 µM],-1.29%,9.48%,> 46 µM,> 9.22 µM,inactive,inactive,–,–
COc1cc2ccc([C@H](C)NCC#N)cc2cc1OC,> 11.4 µM,-11.4%,–,9.37%,-0.292%,> 46 µM,> 9.22 µM,inactive,inactive,0.501 µM (active),–
Cc1c(Cl)c(S(N)(=O)=O)cc2c1=NC=NS=2(=O)O,> 11.4 µM,-1%,-9.6% [at 2.29 µM],4.9%,1.77%,> 46 µM,> 9.22 µM,inactive,inactive,–,inactive
O=C(O)CSc1cc(-c2ccccc2)nc2ccccc12,> 11.4 µM,4.39%,-4.7% [at 2.29 µM],10.2%,-6.65%,> 46 µM,> 9.22 µM,inactive,inactive,–,–
CC(C)(C)c1cc2c(O)c(c1)Cc1cc(C(C)(C)C)cc(c1O)Cc1cc(C(C)(C)C)cc(c1O)Cc1cc(C(C)(C)C)cc(c1O)Cc1cc(C(C)(C)C)cc(c1O)Cc1cc(C(C)(C)C)cc(c1O)Cc1cc(C(C)(C)C)cc(c1O)Cc1cc(C(C)(C)C)cc(c1O)C2,> 11.4 µM,6.61%,–,-14.8%,-5.63%,> 46 µM,> 9.22 µM,inactive,inactive,inactive,–
NS(=O)(=O)c1cc(Br)c(N=Nc2ccc(O)c3ncccc23)c(Br)c1,> 11.4 µM,-0.828%,–,10.5%,21.9%,> 46 µM,> 9.22 µM,inactive,inactive,1.26 µM (active),inactive
N[C@@H](Cc1ncccn1)C(=O)O,> 11.4 µM,-0.104%,–,3.63%,3.82%,> 46 µM,> 9.22 µM,inactive,inactive,inactive,inactive
Clc1ccccc1C(Nc1cnccn1)Nc1cnccn1,> 11.4 µM,8.81%,-18% [at 2.29 µM],6.25%,-2.8%,> 46 µM,> 9.22 µM,inactive,inactive,–,–
O=C(O)c1cscc1Cc1cccs1,> 11.4 µM,-0.132%,–,-2.63%,5.79%,> 46 µM,> 9.22 µM,inactive,inactive,inactive,inactive
C[N+](C)(C)[C@H](Cc1c[nH]c(=S)[nH]1)C(=O)O,> 11.4 µM,4.67%,–,-2.8%,9.57%,> 46 µM,> 9.22 µM,inactive,inactive,inactive,–
